Results on 7 molecules are retold here after PubChem BioAssay (Tox21).

A short description of test [1]: A CellTox Green Cytotoxicity Assay to monitor cytotoxicity in HEK293 cells - 32 hour (AID 1224881). Also: nearly all actives have a fitted effect of over 40% in size. Put shortly:
(§1)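 Homogeneous no-lysis format: HEK293 cell suspension mixed with CellTox Green reagent, seeded, incubated 5 h at 37 C/5% CO2, then dosed by pintool with compound in DMSO.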

Test [2] can be described thus: A CellTox Green Cytotoxicity Assay to monitor cytotoxicity in HepG2 cells - 0 hour (AID 1224882). Also: nearly all actives have a fitted effect of over 35% in size. In a few lines:
(§2)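 Fluorescent DNA-binding dye, 600 HepG2 cells/well, 5 h preincubation then compound in DMSO; same plates read at 0–40 h, 37 C.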

A short description of test [3]: A CellTox Green Cytotoxicity Assay to monitor cytotoxicity in HepG2 cells - 32 hour (AID 1224883). Also: nearly all actives have a fitted effect of over 50% in size. Also: potency is read from the fitted curve at half-maximal effect. Put shortly:
as §2

The nature of test [4]: qHTS RealTime-Glo MT Cell Viability Assay in HepG2 cells - 16 hour (AID 1224885). Also: nearly all actives have a fitted effect of over 50% in size. Put shortly: (§3)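 Cells + NanoLuc/prosubstrate dispensed (600 cells/well) → 5 h at 37 C/5% CO2 → compounds in DMSO transferred → 40 h incubation at 37 C, luminescence read at 0, 8, 16, 24, 32, 40 h.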
Test [5] in a line: qHTS RealTime-Glo MT Cell Viability Assay in HEK293 cells - 24 hour (AID 1224886). Also: top concentration of the series differs between compounds; nearly all actives have a fitted effect of over 50% in size. In a few lines: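 Tox21 10K qHTS, HEK293, 600 cells/well, RealTime-Glo reagent co-dispensed with cells; 5 h preincubation, compound by pintool, 37 C, luminescence at 0–40 h.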
Test [6] is described as follows: qHTS RealTime-Glo MT Cell Viability Assay in HEK293 cells - 8 hour (AID 1224887). Also: top concentration of the series differs between compounds; nearly all actives have a fitted effect of over 50% in size. In a few lines:
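Measured as luminescence from the same continuously cultured HEK293 wells at successive time points (0, 8, 16, 24, 32, 40 h) after compound addition. Reagent present from seeding; dosing at 5 h; incubation 37 C.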

Test [7] can be described thus: A CellTox Green Cytotoxicity Assay to monitor cytotoxicity in HEK293 cells - 16 hour (AID 1224888). Also: nearly all actives have a fitted effect of over 35% in size. In a few lines:
as §1

Test [8] can be described thus: qHTS RealTime-Glo MT Cell Viability Assay in HepG2 cells - 0 hour (AID 1224889). Also: nearly all actives have a fitted effect of over 50% in size. Put shortly: as §3
Test [9] can be described thus: A CellTox Green Cytotoxicity Assay to monitor cytotoxicity in HepG2 cells - 8 hour (AID 1224890). Also: nearly all actives have a fitted effect of over 45% in size. In a few lines:
as §2

Test [10] in a line: qHTS assay to identify small molecule antagonists of the estrogen receptor alpha (ER-alpha) signaling pathway using the BG1 cell line in the presence of 0.1 nM 17-beta-estradiol - cell viability counter screen (AID 1259241). Also: nearly all actives have a fitted effect of over 40% in size. Put shortly:
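VM7Luc4E2 cells (endogenous full-length ER-alpha, 4xERE-luciferase), cultured 5 days in charcoal-stripped serum, exposed to compounds with 0.1 nM 17beta-estradiol (final) for 22 hr at 37C. Viability read in same wells as live-cell protease fluorescence after 30 min.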

Test [11] is described as follows: qHTS assay to identify small molecule antagonists of the androgen receptor (AR) signaling pathway using the MDA cell line in the presence of 0.5 nM R1881 - cell viability counter screen (AID 1259242). Also: nearly all actives have a fitted effect of over 45% in size. Also: potency is read from the fitted curve at half-maximal effect. Put shortly: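 Human breast carcinoma MDA-kb2 cells, cultured without CO2, receive compounds alongside 0.5 nM (final) R1881 agonist. After 16 hr at 37C, viability is taken as live-cell protease signal.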
On the technique in general: qHTS replaces the single test concentration by a dilution series.

The nature of test [12]: qHTS assay to identify small molecule HDAC inhibitors (AID 1259364). Also: potency is read from the fitted curve at half-maximal effect.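 Also: wild-type HCT-116 cells with endogenous class I/II HDAC activity; nearly all actives have a fitted effect of over 45% in size.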 In a few lines: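 After a 2 hr compound incubation (37C, 5% CO2), HCT-116 cells seeded at 1,500/well the day before received HDAC-Glo reagent; signal read as luminescence after 30 min at room temperature.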
A short description of test [13]: qHTS assay to identify small molecule HDAC inhibitors - cell viability counter screen (AID 1259365). In a few lines: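 Wild-type HCT-116 cells, 1,500/well, cultured overnight, then compound-treated 2 h at 37 C. Viability measured as ATP luminescence with CellTiter-Glo after 30 min at room temperature.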
The nature of test [14]: qHTS assay to identify small molecule agonists of the sonic hedgehog signaling (Shh) pathway - cell viability counter screen (AID 1259366). Also: nearly all actives have a fitted effect of over 50% in size. In a few lines: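 NIH/3T3-derived Gli1-Luc reporter cells, 2,000 per well, received compound after 4 h and were treated about 23 h at 37C. Viability measured in the same wells by CellTiter-Fluor fluorescence after 1 h.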
The nature of test [15]: qHTS assay to identify small molecule antagonists of the sonic hedgehog signaling (Shh) pathway - cell viability counter screen (AID 1259367). Also: nearly all actives have a fitted effect of over 55% in size. In a few lines: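 Fluorescence read-out (CellTiter-Fluor, 1 hr at 37C) taken after 23 hr compound treatment of 3T3 Gli1-Luc cells stimulated with conditioned medium. Cells were seeded at 2,000 per well and pre-incubated 4 hr.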
Test [16] in a line: qHTS assay to identify small molecule agonists of the sonic hedgehog signaling (Shh) pathway (AID 1259368; calls by dose curve;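 also: NIH/3T3-derived 3T3Gli1-Luc cells carrying a stable Gli1-driven firefly luciferase reporter; series mostly up to about 92 µM; nearly all actives have a fitted effect of over 15% in size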). Put shortly:
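Stable NIH/3T3 Gli1-Luc reporter clone; 24 hr cpd exposure after a 4 hr settling period; luminescence endpoint.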

Test [17] is described as follows: qHTS assay to identify small molecule phospholipidosis (PLD) inducers (AID 1259344; active = well fitted curve in the direction sought with a large enough effect; an effect the other way counts as inactive or inconclusive). Put shortly:
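Read-out is LipidTOX Red fluorescence (ex 595/em 615) imaged in HepG2 cells after 24 h compound exposure at 37 C, with Hoechst nuclear counterstain (ex 352/em 461) allowing per-cell normalisation.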

Test [18] addresses Estrogen receptor (Homo sapiens) (UniProt P03372). The test can be described thus: qHTS assay to identify small molecule antagonists of the estrogen receptor alpha (ER-alpha) signaling pathway using the BG1 cell line in the presence of 0.1 nM 17-beta-estradiol (AID 1259244). Also: nearly all actives have a fitted effect of over 50% in size. In a few lines: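 Seeding of stripped-serum-adapted VM7Luc4E2 cells, 24 h attachment, compound transfer, then 0.1 nM final 17beta-estradiol; after 22 h incubation, ONE-Glo reagent and luminescence reading.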

Test [19] can be described thus: A CellTox Green Cytotoxicity Assay to monitor cytotoxicity in HEK293 cells - 8 hour (AID 1224884). Also: nearly all actives have a fitted effect of over 35% in size. Put shortly: as §1

Values joined by “and” are separate entries in the source; they are usually repeats but may differ in a detail not shown here. Identical values can stand only once. Records with an inconclusive call do not appear. Where a structure was tested more than once in an assay, its records may differ in their call. Active and inactive are the calls of the source. Unless noted, calls follow the shape of the dose curve; as a rule, active = well fitted curve in the direction sought with a large enough effect in the repeat runs; inconclusive = weak or mixed curves; inactive = no such curve, though single readings can be large; an effect the other way counts as inactive or inconclusive.

Sequence of Estrogen receptor (Homo sapiens) (P03372 whole entry, looked up): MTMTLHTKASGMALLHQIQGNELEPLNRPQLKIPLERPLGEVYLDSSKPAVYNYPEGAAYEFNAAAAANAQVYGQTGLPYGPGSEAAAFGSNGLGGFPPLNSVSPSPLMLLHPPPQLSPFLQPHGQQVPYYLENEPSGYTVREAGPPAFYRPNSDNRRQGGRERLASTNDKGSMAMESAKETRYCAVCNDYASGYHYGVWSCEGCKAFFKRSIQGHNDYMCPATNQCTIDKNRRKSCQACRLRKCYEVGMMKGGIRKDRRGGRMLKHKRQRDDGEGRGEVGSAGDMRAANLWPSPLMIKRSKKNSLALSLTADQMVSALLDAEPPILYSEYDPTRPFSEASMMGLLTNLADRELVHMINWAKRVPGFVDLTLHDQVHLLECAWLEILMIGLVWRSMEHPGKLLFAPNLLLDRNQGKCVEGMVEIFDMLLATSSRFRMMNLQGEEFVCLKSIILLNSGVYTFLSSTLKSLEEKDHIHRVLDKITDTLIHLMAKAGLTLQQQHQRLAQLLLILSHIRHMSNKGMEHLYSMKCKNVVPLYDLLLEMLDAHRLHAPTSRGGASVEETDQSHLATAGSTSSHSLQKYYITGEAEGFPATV

In the case of `C=CC(=O)OCCCC`, the Potency entry in test [1], in [2], in test [3], in [4], in [5] and in test [6] was “inactive” in each case. In addition, the Potency entry in test [7], in test [8], in test [9], in test [10], in test [11] and in test [12] was “inactive” each time. The Potency result in test [14], in [15] and in test [16] was “inactive” each time. Moreover, the outcome in test [13] was inactive.
Take `C=C[C@H]1CN2CC[C@H]1C[C@H]2[C@H](O)c1ccnc2ccc(OC)cc12`: the Potency result in test [1], in [2], in [4], in [5], in [7] and in [8] was “inactive” each time. In addition, the Potency result in [9], in test [10], in [11], in [17], in [12] and in test [14] was “inactive” each time. For the same molecule, in [15], the Potency result was “inactive”. Besides, the Potency in test [3] was 54.9 µM (active) and inactive. The outcome in [13] was inactive.
With `CC1(C)OC(=O)NC1=O`, the Potency entry in test [1], in [2], in test [3], in test [4], in test [5] and in [7] was “inactive” each time. In addition, the Potency entry in test [8], in test [9], in [10], in [11], in test [17] and in [12] was “inactive” throughout. Further, the Potency result in test [14], in [15] and in test [16] was “inactive” in each case. For the same molecule, the call in test [13] was inactive.
As for `O=C(O)CCCC(=O)O`, the Potency result in test [1], in test [2], in test [3], in test [4], in test [5] and in test [6] was “inactive” in each case. Also, the Potency result in test [7], in [8], in test [9], in [11], in test [18] and in [12] was “inactive” throughout. The Potency result in test [14] and in [16] was “inactive” each time. Moreover, the molecule was classed as inactive in [13].
With `CC1=CC(C)(C)Nc2ccccc21`, the Potency result in [1], in test [2], in [3], in [4], in test [6] and in test [7] was “inactive” in each case. The Potency entry in test [8], in [9], in test [10], in test [11], in [18] and in test [12] was “inactive” in each case. Moreover, the Potency result in test [14] and in [16] was “inactive” in each case. For the same molecule, the molecule was called inactive in test [13].
As to `COc1ccc(-c2coc3cc(O)cc(O)c3c2=O)cc1`, the Potency result in test [1], in [2], in test [19], in [4], in [7] and in [8] was “inactive” each time. Further, the Potency entry in test [9], in [18], in [14], in test [15] and in test [16] was “inactive” in each case. Besides, the Potency was 54.9 µM (active) and inactive in [11]; 21.9 µM (active) and 17.2 µM (active) in [12]. The call in test [13] was inactive.
As for `Clc1ccc(Sc2cc(Cl)c(Cl)cc2Cl)cc1`, the Potency result in test [1], in test [2], in test [3], in [4], in [5] and in test [6] was “inactive” each time. In addition, the Potency entry in test [7], in [8], in test [9], in test [11], in [12] and in test [14] was “inactive” throughout. For the same molecule, the Potency entry in test [16] was “inactive”. Also, the outcome in [13] was inactive.
